Where a chain is given by its changes, count along the chain named. The full ranking holds about 5,800 sequences; the median of “enrichment r” is about 0.54, and the highest 2% start at about 16. This is one part of a sample in which the highest values are shown more often than they occur.
B1: ENSG00000136451:be:win_1501|CDS_3pUTR|ENSG00000136451|bound_else_gene|NA|bound_elsewhere_windowed (ssRNA)
RNA: GGGAGUUCUACAGUCCGACGAUCGCAAUGAGACCUGUAGAGAGCAUGCCUUUCUUGCCCCAAGCUUUGCCUACAUCACCGCCUUGGUAAACAGUAUUAUAAAAUCAAAAUAUGGGUAAAAGUAAAUAUUUACCAGCAACUUAACAACAGAGGAUUGAGCAUCA
B2: chr8:41262032:41262394:-|3pUTR|ENSG00000104332|msi1|total|mutant (ssRNA)
RNA: GGGAGUUCUACAGUCCGACGAUCGGCCGUUCUGACCUGUUGCCAGCAGAUACACAGGACAUGGAUGAAAUUCCCGUUUCCUCCCGUUUCUUCCUGCCGUACUCCUCUUUCCGAUCCUAAGUCUCUUACAAAAGCUUUGAAUACCAACAGAGGAUUGAGCAUCA
B3: chr1:6522505:6522606:-|3pUTR|ENSG00000162408|msi1|FALSE|unique (ssRNA)
RNA: GGGAGUUCUACAGUCCGACGAUCCUGGGAUUACAGGCGUGAGCCACUGCGCCUGGCCUGAAGCUAUUCUUUACAAAAGCUCUUAGUUUUUGUUUGUUUGUUUGUUUUUUUCUUUUGCGACGGACUCUCUGUCGCCAAGGCUGGCAACAGAGGAUUGAGCAUCA
B4: chr12:95077336:95077437:-|3pUTR|ENSG00000180263|msi1|FALSE|unique (ssRNA)
RNA: GGGAGUUCUACAGUCCGACGAUCUCCUCAUUGACCCAUCCGCAUCUCUGUUUAUCCAAGACUUCUCUGUGAUAGCUGACCCUUAGUCUUUCUCUCCCCUAUUCCUCCAGACUAGAUCCUGUCUCCUUCCUGCAGCCCCGACACCAACAGAGGAUUGAGCAUCA
B5: chr2:121605696:121605828:-|CDS|ENSG00000074054|unk|total|mutant (ssRNA)
RNA: GGGAGUUCUACAGUCCGACGAUCGACCGACUAUUUCUCAGACAAACAGAAGUCUGCUGACCUUGAGCAUGACCAGACCAUGUCCGAUAAACUUGUGGAUGGACUUGCUACCUCUUGGGUGAACUCCCGCAAUUACAAGGUAAGCAACAGAGGAUUGAGCAUCA
B6: chr10:24583932:24584033:-|3pUTR|ENSG00000107863|unk|total|mutant (ssRNA)
RNA: GGGAGUUCUACAGUCCGACGAUCAACAAAAGUGCCUCAUCAUAAAAAUACAGUUGGUUUUCCGGGUGCCAUAUUGUUAAAAUCCGAUAACUUACUUACAUUGAAUAAACGAAUGCGUUUUAUUGGUAACAGAUAUCAUUACAUCAACAGAGGAUUGAGCAUCA
B7: chr5:171862525:171862626:-|3pUTR|ENSG00000072803|msi1|FALSE|unique (ssRNA)
RNA: GGGAGUUCUACAGUCCGACGAUCGACAGUGCAUGGAAAGGACGUUGGCAUCCAAUUGGCACUCCUUCUCCCUUAUUCAAUAUUAGGUUUGAUUUGCCCUUCGCCAUUGUUUCCAAAGAUCAAGGAAUGUCAAUAACAUUUUAACAACAGAGGAUUGAGCAUCA
B8: chr7:56101660:56101848:-|3pUTR|ENSG00000106153|msi1|FALSE|unique (ssRNA)
RNA: GGGAGUUCUACAGUCCGACGAUCUGGAGAGAUGGAAAAUCAGCUCUCAUAACUAAGUUAAUUUAGUAUAAAAAUAGAAUUGAUAGUGAGGGUAUAAAGUGUAACCAUCAGUUAAACCUCUCCUGUCAUUCCUGGCUUCCUUGCCAACAGAGGAUUGAGCAUCA
B9: chr7:101137467:101137738:+|3pUTR|ENSG00000106366|msi1|FALSE|unique (ssRNA)
RNA: GGGAGUUCUACAGUCCGACGAUCGUUAAAAGAUGGUAAACCAGAUCUGUCUCCAAGACCUUGGCCUCUCCUUGGAGGACCUUUAGGUCAAACUCCCUAGUCUCCACCUGAGACCCUGGGAGAGAAGUUUGAAGCACAACUCCCCAACAGAGGAUUGAGCAUCA
B10: chr14:74942539:74942640:-|3pUTR|ENSG00000119630|msi1|total|mutant (ssRNA)
RNA: GGGAGUUCUACAGUCCGACGAUCGUGUAUUUAUUACCGUCACACUCUUCAGUGACUCCUGCUGGUACCUGCCCUCUAUUUAUCCGCCAACUGUUUCCCUGCUGAAUGCCUCGCUCCCUUCAAGACGAGGGGCAGGGAAGGACACAACAGAGGAUUGAGCAUCA
B11: chr1:151048051:151048152:+|CDS|ENSG00000143443|unk|FALSE|unique (ssRNA)
RNA: GGGAGUUCUACAGUCCGACGAUCGACCGCCUGGCUGGACCAGCGGCUGCCGAGCUCUUGGCCGCCACGGUGUCCACCGGCUUUAGCCGGUCGUCCGCCAUUAACGAGGAGGAUGGGUCUUCAGAAGAGGGGGUUGUGAUUAAUCAACAGAGGAUUGAGCAUCA
B12: chrX:65741840:65741941:+|3pUTR|ENSG00000147065|msi1|total|mutant (ssRNA)
RNA: GGGAGUUCUACAGUCCGACGAUCAAAUUGUUUUUGGAGGGGUUUAUGCUCAAUCCAUGUUCUAUUUCAGUGCCAAUAAAAUUCCGGAAGACUUCACAGUGACUCAAUCGUUCUUUGUGGUAUGAGUGGGCCGCUGUAAGAUAUCAACAGAGGAUUGAGCAUCA
B13: chr12:106067485:106067586:-|CDS|ENSG00000074590|msi1|FALSE|unique (ssRNA)
RNA: GGGAGUUCUACAGUCCGACGAUCCCUGAAGAAGCGAAGCAACAGCGAGCAUCGCUCUCACAGCACUGGCUUCAUUGAAGGUGUAGUUGGUCCUGCCUUACCCUCUACUUUCAAGAUGGAGCAGGACUUGUGCAGGACUGGCGUCAACAGAGGAUUGAGCAUCA
B14: chr12:7729382:7729740:-|three_prime_utr|ENSG00000198178|control|control|control (ssRNA)
RNA: GGGAGUUCUACAGUCCGACGAUCAUCUACAUAUAAAUGAAAUAUUCUCCCUGGAAAUGUGUUUGGGUUGGCAUCCACCGUUGUAGAAAGCUAAAUUGAUUUUUUAAUUUAUGUGUAAGUUUUGUACAAGGAAUGCCCCUAAAACAACAGAGGAUUGAGCAUCA
B15: chr20:53567570:53567671:-|3pUTR|ENSG00000171940|unk|FALSE|unique (ssRNA)
RNA: GGGAGUUCUACAGUCCGACGAUCUCACAAGCUGAGCCAUAUGUACAUAAUCUAGAUUUUGUUUUCAUAGUUUUGCACUUUUAUAGCCUAUUUUUGAAGAUUAACACAUUUGCAAGAUGAUUGACUCAAUCUUUGCCUAAUCCACAACAGAGGAUUGAGCAUCA
B16: chrX:131089436:131089558:+|3pUTR|ENSG00000147256|unk|FALSE|unique (ssRNA)
RNA: GGGAGUUCUACAGUCCGACGAUCGGGAAACCUCAAGUGUAGGUCUAAUUAGUGUUUCUGGGAUCCAAAGUUAGAGGAAAAUUUAGAUUUUAUUGCCUGGAUCUGCUUUAAAGACAAUUGGUGUUUACACCCUCUUGUCAGCAACAACAGAGGAUUGAGCAUCA
B17: chr4:168926953:168927063:+|3pUTR|ENSG00000129116|msi1_unk|FALSE|overlapping (ssRNA)
RNA: GGGAGUUCUACAGUCCGACGAUCCAAAAGAGUUUUCUAACAAGGUUAAUACCUUAGUUCUUAACAUUUUUUUUCUUUAUGUGUAGUGUUUUCAUGCUACCUUGGUAGGAAACUUAUUUACAAACCAUAUUAAAAGGCUAAUUUCAACAGAGGAUUGAGCAUCA
B18: chrX:131089436:131089558:+|3pUTR|ENSG00000147256|unk|total|mutant (ssRNA)
RNA: B16 RNA with U39C, A40C, U49C, A50C, U71C, A72C, U83C, A84C
B19: chr4:185586528:185586629:-|3pUTR|ENSG00000154556|msi1|FALSE|unique (ssRNA)
RNA: GGGAGUUCUACAGUCCGACGAUCAUCCAUAUGAUAUGUUGUACAUUUUAUGGAAAUGUAAUAGAAUCUCACACAUUAUUUUAUAGAAAUAGAGUACAGAAGCAUCACAAGUAUUAAAGUUGGUUUUAGCAAGGAUUAGGAUUACAACAGAGGAUUGAGCAUCA
B20: ENSG00000136451:be:win_1601|3pUTR|ENSG00000136451|bound_else_gene|NA|bound_elsewhere_windowed (ssRNA)
RNA: GGGAGUUCUACAGUCCGACGAUCAAUAUUUACCAGCAACUUAACUUUUAGUUGAUUAAAGCAAAAAGUAAACCAUGAAAUUGGGAGAUUUUAUUACAUUAGUUAAUAAGAGUGUGGUAGCAUUUUUCUCCAAUUUGGCUGGGACAACAGAGGAUUGAGCAUCA
B21: chr4:185586528:185586629:-|3pUTR|ENSG00000154556|msi1|total|mutant (ssRNA)
RNA: B19 RNA with U61C, A62C, U83C, A84C, U89C, A90C, U126C, A127C, U136C, A137C
B22: chr12:98549714:98549829:+|3pUTR|ENSG00000120802|unk|total|mutant (ssRNA)
RNA: GGGAGUUCUACAGUCCGACGAUCGAAGAUGUAUAUUCCGACCAGCACACAAUUUUGAUUUCAAUCCGCCUUAUUCUAAUAUUCCGCUUUCCGAUCUUUCAUACACAUUUUCACGUACUUUGCAAUUGAGACCAGAAAGACUUGCAACAGAGGAUUGAGCAUCA
B23: chr7:2728618:2728646:-|3pUTR|ENSG00000146535|msi1_unk|FALSE|overlapping (ssRNA)
RNA: GGGAGUUCUACAGUCCGACGAUCUUUAAUUUCACUGUUAAUCCUUAUUGUCUUUUUUAUUAAGAUGUUGGAAAAGCAGGAGGUAGUUGUGCCUCAAUUAUUGCAAAAAUGUAACAAUAAAGUUCCUCAAAAUAAGAUCUGUUCCAACAGAGGAUUGAGCAUCA
B24: chr12:98549714:98549829:+|3pUTR|ENSG00000120802|unk|FALSE|unique (ssRNA)
RNA: B22 RNA with C37U, C38A, C65U, C66A, C83U, C84A, C90U, C91A
B25: chr4:168926953:168927063:+|3pUTR|ENSG00000129116|msi1_unk|total|mutant (ssRNA)
RNA: B17 RNA with U54C, A55C, U83C, A84C, U105C, A106C

Each binder was assayed against MSI1 full-length (mouse, UniProt Q61474 1-362) (assay: nsRBNS (natural sequence RNA bind-n-seq); RBNS binding buffer (assumed for nsRBNS): 25 mM Tris pH 7.5, 150 mM KCl, 3 mM MgCl2, 0.01% Triton X-100, 500 ug/ml BSA, 20 U/ml SUPERase-In, 4 C; UNK is unkempt and MSI1 is Musashi-1; names of the RNAs are library labels; protein concentration not given here; high values mean tight binding).
Sequence of MSI1 full-length (Q61474 whole entry): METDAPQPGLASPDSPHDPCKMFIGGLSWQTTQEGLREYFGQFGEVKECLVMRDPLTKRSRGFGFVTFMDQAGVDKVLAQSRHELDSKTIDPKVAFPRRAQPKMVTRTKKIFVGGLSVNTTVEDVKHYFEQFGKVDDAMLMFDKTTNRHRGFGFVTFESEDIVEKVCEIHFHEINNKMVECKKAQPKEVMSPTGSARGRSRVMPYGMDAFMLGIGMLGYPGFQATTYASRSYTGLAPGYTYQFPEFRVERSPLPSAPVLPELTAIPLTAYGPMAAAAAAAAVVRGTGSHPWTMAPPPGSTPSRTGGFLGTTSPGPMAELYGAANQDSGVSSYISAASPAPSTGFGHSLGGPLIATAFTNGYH

Row | Binder | binding signal [enrichment R]
1 | B1 | 0.827
2 | B2 | 0.417
3 | B3 | 0.372
4 | B4 | 1.24
5 | B5 | 0.532
6 | B6 | 0.389
7 | B7 | 0.699
8 | B8 | 5.86
9 | B9 | 0.316
10 | B10 | 0.338
11 | B11 | 0.497
12 | B12 | 0.205
13 | B13 | 0.282
14 | B14 | 0.681
15 | B15 | 4.98
16 | B16 | 20.8
17 | B17 | 20
18 | B18 | 0.224
19 | B19 | 34.5
20 | B20 | 1.37
21 | B21 | 0.725
22 | B22 | 0.832
23 | B23 | 0.334
24 | B24 | 23.7
25 | B25 | 0.747

From paper PMC12136788
